According to the supplement of paper PMC4466140:

What was measured:
Assay in all cases: SPOT peptide array binding signal intensity (averaged, normalized) (arbitrary units (background-subtracted, floor 0; scale differs between SH3 domains)); higher = stronger binding of the SH3 domain to the peptide
AgAbp1 = target: AgAbp1
How it was run: (§1)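 Detection of bound protein relied on anti-GST antibody, an HRP anti-mouse secondary and luminol, with imaging and quantification in Genespotter. The bound protein was GST-fused SH3 domains from four yeast species, incubated at 10 μg/ml overnight at 4°C in TBS-based blocking buffer on cellulose membranes carrying synthetic 15-mer peptides with cysteines replaced by serines. Binding signal is normalized, background-subtracted spot intensity averaged over replicates, in arbitrary units that differ between domains.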

AgBbc1 = target: AgBbc1
How it was run: as §1

AgBem1-D1 = target: AgBem1-D1
How it was run: as §1

AgBzz1-D1 = target: AgBzz1-D1
How it was run: as §1

AgBzz1-D2 = target: AgBzz1-D2
How it was run: as §1

AgCyk3 = target: AgCyk3
How it was run: as §1

AgFus1 = target: AgFus1
How it was run: as §1

AgHof1 = target: AgHof1
How it was run: as §1

AgHse1 = target: AgHse1
How it was run: as §1

AgLsb1 = target: AgLsb1
How it was run: as §1

AgLsb4 = target: AgLsb4
How it was run: as §1

AgMyo5 = target: AgMyo5
How it was run: as §1

AgNbp2 = target: AgNbp2
How it was run: as §1

AgRvs167 = target: AgRvs167
How it was run: as §1

AgSho1 = target: AgSho1
How it was run: as §1

AgSla1-D1-D2 = target: AgSla1-D1-D2
How it was run: as §1

AgSla1-D3 = target: AgSla1-D3
How it was run: as §1

CaAbp1-D1 = target: CaAbp1-D1
How it was run: as §1

CaAbp1-D2 = target: CaAbp1-D2
How it was run: as §1

CaBbc1 = target: CaBbc1
How it was run: as §1

CaBem1-D1 = target: CaBem1-D1
How it was run: as §1

CaBzz1-D1 = target: CaBzz1-D1
How it was run: as §1

CaBzz1-D2 = target: CaBzz1-D2
How it was run: as §1

CaCyk3 = target: CaCyk3
How it was run: as §1

CaFus1 = target: CaFus1
How it was run: as §1

CaHof1 = target: CaHof1
How it was run: as §1

CaHse1 = target: CaHse1
How it was run: as §1

CaLsb1 = target: CaLsb1
How it was run: as §1

CaLsb4 = target: CaLsb4
How it was run: as §1

CaMyo5 = target: CaMyo5
How it was run: as §1

CaNbp2 = target: CaNbp2
How it was run: as §1

CaRvs167 = target: CaRvs167
How it was run: as §1

CaRvs167-3 = target: CaRvs167-3
How it was run: as §1

CaSho1 = target: CaSho1
How it was run: as §1

CaSla1-D1-D2 = target: CaSla1-D1-D2
How it was run: as §1

CaSla1-D3 = target: CaSla1-D3
How it was run: as §1

ScAbp1 = target: ScAbp1
How it was run: as §1

ScBbc1 = target: ScBbc1
How it was run: as §1

ScBem1-D1 = target: ScBem1-D1
How it was run: as §1

ScBzz1-D1 = target: ScBzz1-D1
How it was run: as §1

ScBzz1-D2 = target: ScBzz1-D2
How it was run: as §1

ScCyk3 = target: ScCyk3
How it was run: as §1

ScFus1 = target: ScFus1
How it was run: as §1

ScHof1 = target: ScHof1
How it was run: as §1

ScHse1 = target: ScHse1
How it was run: as §1

ScLsb1 = target: ScLsb1
How it was run: as §1

ScLsb2 = target: ScLsb2
How it was run: as §1

ScLsb3 = target: ScLsb3
How it was run: as §1

ScLsb4 = target: ScLsb4
How it was run: as §1

ScMyo3 = target: ScMyo3
How it was run: as §1

ScMyo5 = target: ScMyo5
How it was run: as §1

ScNbp2 = target: ScNbp2
How it was run: as §1

ScPex13 = target: ScPex13
How it was run: as §1

ScRvs167 = target: ScRvs167
How it was run: as §1

ScSho1 = target: ScSho1
How it was run: as §1

ScSla1-D1-D2 = target: ScSla1-D1-D2
How it was run: as §1

ScSla1-D3 = target: ScSla1-D3
How it was run: as §1

SpAbp1-D1 = target: SpAbp1-D1
How it was run: as §1

SpBbc1 = target: SpBbc1
How it was run: as §1

SpBzz1-D1 = target: SpBzz1-D1
How it was run: as §1

SpBzz1-D2 = target: SpBzz1-D2
How it was run: as §1

SpCyk3 = target: SpCyk3
How it was run: as §1

SpHof1 = target: SpHof1
How it was run: as §1

SpHof1-2 = target: SpHof1-2
How it was run: as §1

SpHof1-3 = target: SpHof1-3
How it was run: as §1

SpHse1 = target: SpHse1
How it was run: as §1

SpLsb1 = target: SpLsb1
How it was run: as §1

SpLsb4 = target: SpLsb4
How it was run: as §1

SpMyo1 = target: SpMyo1
How it was run: as §1

SpNbp2 = target: SpNbp2
How it was run: as §1

SpPex13 = target: SpPex13
How it was run: as §1

SpRvs167 = target: SpRvs167
How it was run: as §1

SpSla1-D1-D2 = target: SpSla1-D1-D2
How it was run: as §1

SpSla1-D3 = target: SpSla1-D3
How it was run: as §1

B1: unnamed (peptide)
chain: PSPSSSPPPIPKTAN
AgAbp1
  SPOT peptide array binding signal intensity: 6.5
AgBbc1
  SPOT peptide array binding signal intensity: 2.5
AgBem1-D1
  SPOT peptide array binding signal intensity: 5
AgBzz1-D1
  SPOT peptide array binding signal intensity: 2
AgBzz1-D2
  SPOT peptide array binding signal intensity: 22.5
AgCyk3
  SPOT peptide array binding signal intensity: 1
AgFus1
  SPOT peptide array binding signal intensity: 0.5
AgHof1
  SPOT peptide array binding signal intensity: ≤ 0
AgHse1
  SPOT peptide array binding signal intensity: 27
AgLsb1
  SPOT peptide array binding signal intensity: 1
AgLsb4
  SPOT peptide array binding signal intensity: ≤ 0
AgMyo5
  SPOT peptide array binding signal intensity: 1760
AgNbp2
  SPOT peptide array binding signal intensity: ≤ 0
AgRvs167
  SPOT peptide array binding signal intensity: 2.33
AgSho1
  SPOT peptide array binding signal intensity: 2.5
AgSla1-D1-D2
  SPOT peptide array binding signal intensity: 2.5
AgSla1-D3
  SPOT peptide array binding signal intensity: ≤ 0
CaAbp1-D1
  SPOT peptide array binding signal intensity: ≤ 0
CaAbp1-D2
  SPOT peptide array binding signal intensity: 9
CaBbc1
  SPOT peptide array binding signal intensity: 1
CaBem1-D1
  SPOT peptide array binding signal intensity: ≤ 0
CaBzz1-D1
  SPOT peptide array binding signal intensity: 112
CaBzz1-D2
  SPOT peptide array binding signal intensity: 15
CaCyk3
  SPOT peptide array binding signal intensity: 1
CaFus1
  SPOT peptide array binding signal intensity: 31.5
CaHof1
  SPOT peptide array binding signal intensity: ≤ 0
CaHse1
  SPOT peptide array binding signal intensity: ≤ 0
CaLsb1
  SPOT peptide array binding signal intensity: ≤ 0
CaLsb4
  SPOT peptide array binding signal intensity: 4.5
CaMyo5
  SPOT peptide array binding signal intensity: 386
CaNbp2
  SPOT peptide array binding signal intensity: 15.5
CaRvs167
  SPOT peptide array binding signal intensity: ≤ 0
CaRvs167-3
  SPOT peptide array binding signal intensity: 3
CaSho1
  SPOT peptide array binding signal intensity: 5
CaSla1-D1-D2
  SPOT peptide array binding signal intensity: 8.5
CaSla1-D3
  SPOT peptide array binding signal intensity: ≤ 0
ScAbp1
  SPOT peptide array binding signal intensity: 9
ScBbc1
  SPOT peptide array binding signal intensity: ≤ 0
ScBem1-D1
  SPOT peptide array binding signal intensity: ≤ 0
ScBzz1-D1
  SPOT peptide array binding signal intensity: 4
ScBzz1-D2
  SPOT peptide array binding signal intensity: 20
ScCyk3
  SPOT peptide array binding signal intensity: ≤ 0
ScFus1
  SPOT peptide array binding signal intensity: ≤ 0
ScHof1
  SPOT peptide array binding signal intensity: ≤ 0
ScHse1
  SPOT peptide array binding signal intensity: 50
ScLsb1
  SPOT peptide array binding signal intensity: 1
ScLsb2
  SPOT peptide array binding signal intensity: ≤ 0
ScLsb3
  SPOT peptide array binding signal intensity: 24.5
ScLsb4
  SPOT peptide array binding signal intensity: ≤ 0
ScMyo3
  SPOT peptide array binding signal intensity: 2350
ScMyo5
  SPOT peptide array binding signal intensity: 1200
ScNbp2
  SPOT peptide array binding signal intensity: 6.5
ScPex13
  SPOT peptide array binding signal intensity: ≤ 0
ScRvs167
  SPOT peptide array binding signal intensity: 2
ScSho1
  SPOT peptide array binding signal intensity: ≤ 0
ScSla1-D1-D2
  SPOT peptide array binding signal intensity: ≤ 0
ScSla1-D3
  SPOT peptide array binding signal intensity: 22.8
SpAbp1-D1
  SPOT peptide array binding signal intensity: 8
SpBbc1
  SPOT peptide array binding signal intensity: 5
SpBzz1-D1
  SPOT peptide array binding signal intensity: 182
SpBzz1-D2
  SPOT peptide array binding signal intensity: 0.5
SpCyk3
  SPOT peptide array binding signal intensity: 1
SpHof1
  SPOT peptide array binding signal intensity: ≤ 0
SpHof1-2
  SPOT peptide array binding signal intensity: ≤ 0
SpHof1-3
  SPOT peptide array binding signal intensity: 0.5
SpHse1
  SPOT peptide array binding signal intensity: 2.5
SpLsb1
  SPOT peptide array binding signal intensity: 1.5
SpLsb4
  SPOT peptide array binding signal intensity: ≤ 0
SpMyo1
  SPOT peptide array binding signal intensity: 1570
SpNbp2
  SPOT peptide array binding signal intensity: 3
SpPex13
  SPOT peptide array binding signal intensity: ≤ 0
SpRvs167
  SPOT peptide array binding signal intensity: 1.17
SpSla1-D1-D2
  SPOT peptide array binding signal intensity: 2
SpSla1-D3
  SPOT peptide array binding signal intensity: 3

B2: unnamed (peptide)
chain: FVLRYYILIPHEQWD
AgAbp1
  SPOT peptide array binding signal intensity: 6
AgBbc1
  SPOT peptide array binding signal intensity: ≤ 0
AgBem1-D1
  SPOT peptide array binding signal intensity: 190
AgBzz1-D1
  SPOT peptide array binding signal intensity: ≤ 0
AgBzz1-D2
  SPOT peptide array binding signal intensity: 5.5
AgCyk3
  SPOT peptide array binding signal intensity: 13.5
AgFus1
  SPOT peptide array binding signal intensity: 1800
AgHof1
  SPOT peptide array binding signal intensity: 5
AgHse1
  SPOT peptide array binding signal intensity: 1200
AgLsb1
  SPOT peptide array binding signal intensity: 3
AgLsb4
  SPOT peptide array binding signal intensity: 334
AgMyo5
  SPOT peptide array binding signal intensity: 1
AgNbp2
  SPOT peptide array binding signal intensity: 82.5
AgRvs167
  SPOT peptide array binding signal intensity: 2.5
AgSho1
  SPOT peptide array binding signal intensity: 218
AgSla1-D1-D2
  SPOT peptide array binding signal intensity: 14.5
AgSla1-D3
  SPOT peptide array binding signal intensity: 2.75
CaAbp1-D1
  SPOT peptide array binding signal intensity: 30.5
CaAbp1-D2
  SPOT peptide array binding signal intensity: 78.5
CaBbc1
  SPOT peptide array binding signal intensity: 0.25
CaBem1-D1
  SPOT peptide array binding signal intensity: ≤ 0
CaBzz1-D1
  SPOT peptide array binding signal intensity: 63
CaBzz1-D2
  SPOT peptide array binding signal intensity: 36.8
CaCyk3
  SPOT peptide array binding signal intensity: 5
CaFus1
  SPOT peptide array binding signal intensity: 3930
CaHof1
  SPOT peptide array binding signal intensity: 0.75
CaHse1
  SPOT peptide array binding signal intensity: 174
CaLsb1
  SPOT peptide array binding signal intensity: 6.5
CaLsb4
  SPOT peptide array binding signal intensity: 31.5
CaMyo5
  SPOT peptide array binding signal intensity: 31.5
